According to the supplement of paper PMC13380429:

System: Vero E6 infected with SARS-CoV-2
Assay: inhibition of SARS-CoV-2 cytopathic effect; higher = more antiviral protection, active = above 15
Settings: 48 h

Measured: inhibition of SARS-CoV-2 cytopathic effect

c1ccc(CN2CCC3(CCc4ccccc43)CC2)cc1
inactive: 1 nM -1.07% | 8.33 nM -1.48% | 100 nM 0.06% | 833.33 nM 1.63% | 10000 nM 0.48%

COc1cc(S(C)(=O)=O)ccc1Nc1nc2ccc(-c3ccc(NC(=O)[C@H](C)c4ccc(F)cc4)cc3)cn2n1
inactive: 1 nM 0.71% | 8.33 nM -3.05% | 100 nM 0.88% | 833.33 nM -5.66% | 10000 nM -4.51%

CCCCCC(O)CCCC(=O)O (stereo not given)
inactive: 1 nM -2.76% | 8.33 nM -6.54% | 100 nM -3.55% | 833.33 nM -1.75% | 10000 nM -6.15%

Cc1c(I)c(=O)n(-c2ccccc2)n1C [iodoantipyrine]
inactive: 1 nM -0.48% | 8.33 nM -2.57% | 100 nM -0.75% | 833.33 nM -0.95% | 10000 nM 1.55%

CCCCN(CC)c1nc(C)nc2c1c(C)c(C)n2-c1c(C)cc(C)cc1C [antalarmin]
inactive: 1 nM -0.13% | 8.33 nM -2.86% | 100 nM 1.21% | 833.33 nM -0.62% | 10000 nM 2%

CS(=O)(=O)CCNCc1ccc(-c2ccc3ncnc(Nc4ccc(OCc5cccc(F)c5)c(Cl)c4)c3c2)o1 [lapatinib]
inactive: 1 nM -1.4% | 8.33 nM 0.42% | 100 nM -3.11% | 833.33 nM -11.4% | 10000 nM -7.81%

CC(C)=CCC/C(C)=C/CC/C(C)=C/CSc1ccccc1C(=O)O [salirasib]
inactive: 1 nM 2.79% | 8.33 nM 2.19% | 100 nM 1.36% | 833.33 nM 6.06% | 10000 nM 0.01%

CC1=C(CC(=O)O)c2cc(F)ccc2/C1=C\c1ccc(S(C)(=O)=O)cc1 [exisulind]
inactive: 1 nM -5.21% | 8.33 nM -2.14% | 100 nM -3.65% | 833.33 nM 0.09% | 10000 nM -2.3%

Cc1ncc([N+](=O)[O-])n1CC(O)CN1CCOCC1 (stereo not given) [morinidazole]
inactive: 1 nM -0.31% | 8.33 nM -0.21% | 100 nM -0.51% | 833.33 nM -1.22% | 10000 nM -0.64%

CN[C@@H](C)[C@H](O)c1ccccc1 [ephedrine]
inactive: 1 nM -1.32% | 8.33 nM -0.23% | 100 nM 1.57% | 833.33 nM 3.01% | 10000 nM -0.52%

CCCCOc1cc(C(=O)OCCN(CC)CC)ccc1N [oxybuprocaine]
inactive: 1 nM 0.54% | 8.33 nM 0.93% | 100 nM 5.2% | 833.33 nM 3.06% | 10000 nM -0.68%

O=C(O)C[C@H]1CC[C@H](c2ccc(-c3ccc(Nc4ccc(C(F)(F)F)nc4)cn3)cc2)CC1
inactive: 1 nM -1.27% | 8.33 nM 0.84% | 100 nM -0.93% | 833.33 nM -2.65% | 10000 nM 1.98%

CNC(=S)C1(c2ccccn2)CCCS1 (stereo not given) [picartamide]
inactive: 1 nM -4.38% | 8.33 nM 0.23% | 100 nM -0.26% | 833.33 nM 2.39% | 10000 nM 6.75%

CCCCCOC(=O)Nc1nc(=O)n([C@@H]2O[C@H](C)[C@@H](O)[C@H]2O)cc1F [capecitabine]
inactive: 1 nM -2.56% | 8.33 nM 0.42% | 100 nM -1.36% | 833.33 nM -0.59% | 10000 nM -1.14%

CN1CCC(COc2cnc(-c3cccc(Cn4nc(-c5cccc(C#N)c5)ccc4=O)c3)nc2)CC1
inactive: 1 nM 1% | 8.33 nM 1.71% | 100 nM 1.4% | 833.33 nM 2.63% | 10000 nM 9.19%

O=c1c(-c2ccccc2)c1-c1ccccc1 [diphencyprone]
inactive: 1 nM -0.95% | 8.33 nM 0.49% | 100 nM -1.61% | 833.33 nM -1.95% | 10000 nM 5.98%

COc1ccc(CCO[C@@H]2CCCC[C@H]2N2CC[C@@H](O)C2)cc1OC [vernakalant]
inactive: 1 nM -0.46% | 8.33 nM 0.39% | 100 nM -0.75% | 833.33 nM 1.67% | 10000 nM -1.63%

CCN(CC)CCN(Cc1ccc(-c2ccc(C(F)(F)F)cc2)cc1)C(=O)Cn1c(SCc2ccc(F)cc2)nc(=O)c2c1CCC2 [darapladib]
inactive: 1 nM 1.47% | 8.33 nM 1.73% | 100 nM -1.85% | 833.33 nM -2.02% | 10000 nM -25.3%

CCN(CC)CCNC(=O)c1cc(S(C)(=O)=O)ccc1OC [tiapride]
inactive: 1 nM 1.6% | 8.33 nM -0.89% | 100 nM -0.61% | 833.33 nM 0.66% | 10000 nM 2.27%
